# The whole screen tested about 5,500 compounds, of which about 2,000 (36%) were called active. Not shown: some 18% with an inconclusive outcome. The list shows a part of the results. Values without a mark were called inactive. No stated cut-off is given here; in the data, active means normalized growth mostly below about 0.91 (no sharp cut-off); inconclusive means no clear call, values can overlap the other calls; inactive means mostly above about 0.92.
# Assay: chemical genetic growth profiling, strain panel (AID 1159580);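 further: tested at 20 µM; growth read once vehicle control cultures reached saturation at 30 °C; 1 = growth at the plate median or of vehicle wells; lower values mean less growth of the strain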
# Details: growth OD
# [1] = S. cerevisiae deletion strains, locus YAL013W, strain DEP1, active compounds read low
# [2] = S. cerevisiae deletion strains, locus YBR229C, strain ROT2, active compounds read low
# [3] = S. cerevisiae deletion strains, locus YCL061C, strain MRC1, active compounds read low
# [4] = S. cerevisiae deletion strains, locus YDL101C, strain DUN1, active compounds read low
# [5] = S. cerevisiae deletion strains, locus YDR150W, strain NUM1, active compounds read low
# [6] = S. cerevisiae deletion strains, locus YEL061C, strain CIN8, active compounds read low
# [7] = S. cerevisiae deletion strains, locus YGR078C, strain PAC10, active compounds read low
# [8] = S. cerevisiae deletion strains, locus YHR030C, strain SLT2, active compounds read low
# [9] = S. cerevisiae deletion strains, locus YHR087W, strain rtc3, active compounds read low
# [10] = S. cerevisiae deletion strains, locus YJL187C, strain SWE1, active compounds read low
# [11] = S. cerevisiae deletion strains, locus YJR043C, strain POL32, active compounds read low
# [12] = S. cerevisiae deletion strains, locus YJR075W, strain HOC1, active compounds read low
# [13] = S. cerevisiae deletion strains, locus YKL190W, strain CNB1, active compounds read low
# [14] = S. cerevisiae deletion strains, locus YLR039C, strain RIC1, active compounds read low
# [15] = S. cerevisiae deletion strains, locus YLR058C, strain SHM2 (second series), active compounds read low
# [16] = S. cerevisiae deletion strains, locus YLR085C, strain ARP6, active compounds read low
# [17] = S. cerevisiae deletion strains, locus YLR262C, strain YPT6, active compounds read low
# [18] = S. cerevisiae deletion strains, locus YML094W, strain GIM5, active compounds read low
# [19] = S. cerevisiae deletion strains, locus YMR219W, strain ESC1, active compounds read low
# [20] = S. cerevisiae deletion strains, locus YMR263W, strain SAP30, active compounds read low
# [21] = S. cerevisiae deletion strains, locus YNL128W, strain TEP1, active compounds read low
# [22] = S. cerevisiae deletion strains, locus YNL153C, strain GIM3, active compounds read low
# [23] = S. cerevisiae deletion strains, locus YNL298W, strain CLA4 (second series), active compounds read low
# [24] = S. cerevisiae deletion strains, locus YNL322C, strain KRE1, active compounds read low
# [25] = S. cerevisiae deletion strains, locus YNR030W, strain Alg12, active compounds read low
# [26] = S. cerevisiae deletion strains, locus YPL055C, strain LGE1, active compounds read low
# [27] = S. cerevisiae deletion strains, locus YPL241C, strain CIN2, active compounds read low
# [28] = S. cerevisiae deletion strains, locus YPR135W, strain CTF4, active compounds read low
compound,measurement,setting,value
C=C1SC(=Nc2cccc(OC)c2)N(C(=O)C(c2ccccc2)C2CCCC2)C1(C)C (stereo not given),normalized growth,[1],1.01
same,normalized growth,[2],0.971
same,normalized growth,[3],1.01
same,normalized growth,[4],1.06
same,normalized growth,[5],1.02
same,normalized growth,[6],0.963
same,normalized growth,[7],1.01
same,normalized growth,"S. cerevisiae deletion strains, locus YGR229C, strain SMI1, active compounds read low",0.983
same,normalized growth,[8],1.03
same,normalized growth,[9],0.957
same,normalized growth,[10],0.999
same,normalized growth,[11],1.01
same,normalized growth,[12],1.02
same,normalized growth,[13],0.977
same,normalized growth,[14],0.922
same,normalized growth,[15],0.979
same,normalized growth,[16],1.02
same,normalized growth,[17],0.919
same,normalized growth,[18],1
same,normalized growth,[19],1
same,normalized growth,[20],1.02
same,normalized growth,[21],0.97
same,normalized growth,[22],1.03
same,normalized growth,[23],1.01
same,normalized growth,[24],0.984
same,normalized growth,[25],1.02
same,normalized growth,[26],0.997
same,normalized growth,[27],1.07
same,normalized growth,[28],1.03
same,normalized growth,"S. cerevisiae strains, strain wild type, active compounds read low",0.95
CC(C)(C)c1ccc(-c2n[nH]c(=S)n2-c2cccc(C(F)(F)F)c2)cc1,normalized growth,[1],0.993
same,normalized growth,[2],1.01
same,normalized growth,[4],0.995
same,normalized growth,[5],1.01
same,normalized growth,[6],0.972
same,normalized growth,[7],0.977
same,normalized growth,[8],0.966
same,normalized growth,[9],1
same,normalized growth,[10],1.22 [resistant] (active)
same,normalized growth,[11],1.01
same,normalized growth,[12],1.24 [resistant] (active)
same,normalized growth,[13],1.01
same,normalized growth,[14],0.744 (active)
same,normalized growth,[15],1.03
same,normalized growth,[16],1.06
same,normalized growth,[17],0.884
same,normalized growth,[18],0.978
same,normalized growth,[19],1.01
same,normalized growth,[20],1
same,normalized growth,[22],1.03
same,normalized growth,[23],0.958
same,normalized growth,[24],1.01
same,normalized growth,[25],0.964
same,normalized growth,[26],0.949
same,normalized growth,[27],0.949
same,normalized growth,[28],0.829
COc1ccc(-c2n[nH]c(=S)n2-c2cccc(OC)c2)cc1,normalized growth,[1],0.987
same,normalized growth,[2],0.994
same,normalized growth,[3],0.977
same,normalized growth,[4],0.969
same,normalized growth,"S. cerevisiae deletion strains, locus YDL134C, strain PPH21, active compounds read low",0.979
same,normalized growth,[5],0.977
same,normalized growth,[6],1.01
same,normalized growth,[7],0.956
same,normalized growth,[8],1.02
same,normalized growth,[9],1.02
same,normalized growth,[10],0.993
same,normalized growth,[11],0.979
same,normalized growth,[12],0.967
same,normalized growth,[14],0.944
same,normalized growth,[15],0.989
same,normalized growth,[16],0.954
same,normalized growth,[17],1
same,normalized growth,[18],1
same,normalized growth,[19],0.986
same,normalized growth,[20],1
same,normalized growth,[21],0.989
same,normalized growth,[22],0.983
same,normalized growth,[23],0.957
same,normalized growth,[24],0.978
same,normalized growth,[25],0.966
same,normalized growth,[26],0.994
same,normalized growth,[27],0.967
same,normalized growth,[28],0.904
O=C(CSCc1c(F)cccc1Cl)NC1Cc2ccccc2C1,normalized growth,[1],0.984
same,normalized growth,[2],0.973
same,normalized growth,[4],0.995
same,normalized growth,[5],0.959
same,normalized growth,[6],0.949
same,normalized growth,[7],0.978
same,normalized growth,[8],0.776
same,normalized growth,[9],0.962
same,normalized growth,[11],0.991
same,normalized growth,[12],0.944
same,normalized growth,[14],0.925
same,normalized growth,[15],0.973
same,normalized growth,[16],0.906
same,normalized growth,[17],0.964
same,normalized growth,[18],0.956
same,normalized growth,[19],0.97
same,normalized growth,[20],0.991
same,normalized growth,"S. cerevisiae deletion strains, locus YMR307W, strain GAS1, active compounds read low",0.628 (active)
same,normalized growth,[21],0.988
same,normalized growth,[22],0.977
same,normalized growth,[23],0.944
same,normalized growth,[24],0.973
same,normalized growth,[25],0.943
same,normalized growth,[26],0.944
same,normalized growth,[27],0.938
same,normalized growth,[28],0.76
